Values joined by “and” are separate entries in the source; they are usually repeats but may differ in a detail not shown here. Equal values may be shown once. Records with an inconclusive call do not appear. Where a structure was tested more than once in an assay, its records may differ in their call. Active and inactive are the calls of the source. Rule for the calls, unless noted: active = hit-call score of the fitted dose curve at least 0.9, where 1 is the maximum; inactive = score below 0.9.
Tests used:
[1] = molecular target: Nuclear respiratory factor 1 (Homo sapiens) (UniProt Q16656); test: ATG_NRF1_CIS: Attagene CIS-FACTORIAL HepG2 Assay for human Nuclear Respiratory Factor 1 (NRF1) Orphan Gene (AID 2282987); details: HepG2 NRF1 cis-element reporter, Attagene multiplex; actives raise or lower the signal
Sequence of Nuclear respiratory factor 1 (Homo sapiens) (Q16656 whole entry, looked up): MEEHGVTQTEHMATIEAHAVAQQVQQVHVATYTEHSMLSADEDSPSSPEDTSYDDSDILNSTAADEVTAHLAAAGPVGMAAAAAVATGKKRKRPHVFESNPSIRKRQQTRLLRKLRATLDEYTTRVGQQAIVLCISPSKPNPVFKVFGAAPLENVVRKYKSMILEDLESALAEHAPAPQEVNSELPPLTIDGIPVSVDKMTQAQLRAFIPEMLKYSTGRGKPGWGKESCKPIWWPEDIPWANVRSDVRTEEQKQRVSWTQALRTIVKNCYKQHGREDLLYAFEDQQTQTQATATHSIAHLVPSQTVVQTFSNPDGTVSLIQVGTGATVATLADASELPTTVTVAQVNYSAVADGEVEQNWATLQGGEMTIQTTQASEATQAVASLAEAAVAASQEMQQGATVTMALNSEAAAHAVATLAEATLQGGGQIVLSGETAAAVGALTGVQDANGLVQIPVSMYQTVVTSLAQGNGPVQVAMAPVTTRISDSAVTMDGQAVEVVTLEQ
Summary of the method: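 Reporter mRNA induction or loss in HepG2 cells after 24 h dosing; cis-regulated reporter constructs report endogenous transcription-factor activity. Quantified by RT-PCR/capillary electrophoresis fluorescence, DMSO-referenced.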

[2] = ATG_NFI_CIS: Attagene CIS-FACTORIAL HepG2 Assay for human Nuclear Factor I (NFI) (AID 2282989); details: HepG2 cis-regulatory reporter, NFI response element transcription; actives raise or lower the signal
Summary of the method: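 HepG2 cells transiently transfected with cis-element-driven multiplexed reporter transcription units, dosed for 24 h. Reporter mRNA quantified by RT-PCR, fluorescent labelling, HpaI digestion and capillary electrophoresis; bidirectional fit versus DMSO baseline.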

[3] = molecular target: Myc proto-oncogene protein (Homo sapiens) (UniProt P01106); test: ATG_Myc_CIS: Attagene CIS-FACTORIAL HepG2 Assay for human Myelocytomatosis (Myc) Proto-Oncogene Transcription Factor (AID 2282990); details: HepG2, Attagene cis-reporter transcription factor activity; actives raise or lower the signal
Sequence of Myc proto-oncogene protein (Homo sapiens) (P01106 whole entry, looked up, the tested form may be a part): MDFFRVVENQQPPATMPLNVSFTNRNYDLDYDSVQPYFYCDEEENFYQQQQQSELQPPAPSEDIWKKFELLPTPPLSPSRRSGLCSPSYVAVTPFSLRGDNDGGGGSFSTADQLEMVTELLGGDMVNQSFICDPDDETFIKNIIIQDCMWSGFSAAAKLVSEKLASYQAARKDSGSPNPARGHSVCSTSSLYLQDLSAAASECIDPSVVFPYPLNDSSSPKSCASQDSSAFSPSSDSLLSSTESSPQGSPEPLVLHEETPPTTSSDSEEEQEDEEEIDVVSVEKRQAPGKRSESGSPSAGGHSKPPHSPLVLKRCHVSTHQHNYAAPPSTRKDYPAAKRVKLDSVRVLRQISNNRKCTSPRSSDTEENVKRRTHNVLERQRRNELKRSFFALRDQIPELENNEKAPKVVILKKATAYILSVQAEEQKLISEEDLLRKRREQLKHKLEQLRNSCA
Summary of the method: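 Read-out: fluorescent reporter mRNA fragments resolved by capillary electrophoresis after RT-PCR. Human HepG2 liver cells carried transfected cis-element reporter units and were dosed for 24 h. Gain or loss of signal fitted relative to DMSO baseline.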

[4] = ATG_NF_kB_CIS: Attagene CIS-FACTORIAL HepG2 Assay for human Nuclear Factor Kappa B (NF-kB) (AID 2282991); details: HepG2 Attagene cis-factorial NF-kB reporter mRNA; actives raise or lower the signal
Summary of the method: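 DMSO served as negative control and baseline for bidirectional curve fitting. Transiently transfected HepG2 cells were dosed for 24 h, then reporter transcripts were measured by RT-PCR with capillary electrophoresis detection.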

[5] = ATG_NRF2_ARE_CIS: Attagene CIS-FACTORIAL HepG2 Assay for human Nuclear Factor Erythroid 2 Related Factor 2 (NFR2) response to Antioxidant Response Elements (ARE) (AID 2282992); details: HepG2 Attagene ARE/NRF2 reporter, transcription factor activity; actives raise or lower the signal;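 for AC50: reporter mRNA level measured by RT-PCR and capillary electrophoresis fluorescence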
Summary of the method: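 HepG2 cells transiently transfected with multiplexed cis-regulated reporter transcription units measure endogenous transcription factor activity. Reporter mRNA at 24 h is quantified by RT-PCR, fluorescent labelling and capillary electrophoresis, with bidirectional fitting relative to DMSO.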

[6] = ATG_Oct_MLP_CIS: Attagene CIS-FACTORIAL HepG2 Assay for human Octamer-Binding Transcription Factor (Oct) (AID 2282993); details: HepG2 Attagene cis-factorial Oct reporter, mRNA; actives raise or lower the signal
Summary of the method: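 HepG2 cells transiently transfected with cis-promoter-driven multiplexed reporter transcription units, dosed for 24 h. Reporter mRNA quantified by RT-PCR, fluorescent labelling, HpaI digestion and capillary electrophoresis; bidirectional fits versus DMSO baseline.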

[7] = molecular target: Cellular tumor antigen p53 (Homo sapiens) (UniProt P04637); test: ATG_p53_CIS: Attagene CIS-FACTORIAL HepG2 Assay for human p53 Transcription Factor (AID 2282994); details: HepG2 p53 cis-element reporter, Attagene mRNA; actives raise or lower the signal
Sequence of Cellular tumor antigen p53 (Homo sapiens) (P04637 whole entry, looked up): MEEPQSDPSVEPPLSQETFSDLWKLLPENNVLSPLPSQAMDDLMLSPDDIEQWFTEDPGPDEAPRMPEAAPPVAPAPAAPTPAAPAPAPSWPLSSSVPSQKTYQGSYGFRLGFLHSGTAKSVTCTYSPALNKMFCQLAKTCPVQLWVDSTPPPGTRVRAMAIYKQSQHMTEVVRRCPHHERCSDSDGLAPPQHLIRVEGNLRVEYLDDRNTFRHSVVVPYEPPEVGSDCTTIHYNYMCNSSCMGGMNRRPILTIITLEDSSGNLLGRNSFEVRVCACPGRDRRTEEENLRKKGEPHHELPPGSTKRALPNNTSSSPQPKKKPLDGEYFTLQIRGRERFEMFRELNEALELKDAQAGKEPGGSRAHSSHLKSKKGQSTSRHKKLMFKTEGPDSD
Summary of the method: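 HepG2 cells transiently transfected with multiplexed cis-regulated reporter transcription units read endogenous TF activity. After 24 h compound exposure, reporter mRNA was quantified by RT-PCR, fluorescent labelling, HpaI digestion and capillary electrophoresis; bidirectional fits versus DMSO baseline.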

[8] = BSK_3C_TissueFactor: BioMAP Diversity Plus: 3C Assay for Tissue Factor Biomarker Activity (AID 2282997); details: BioMAP 3C HUVEC, tissue factor biomarker readout; actives raise or lower the signal
Summary of the method: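 Human vascular primary cells (umbilical vein endothelium) received test chemical; Tissue Factor was determined by ELISA at 24 h, and both gain and loss of signal versus DMSO were fitted.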

[9] = BSK_3C_uPAR: BioMAP Diversity Plus: 3C Assay for Urokinase-type plasminogen activator receptor (uPAR) Biomarker Activity (AID 2282998); details: BioMAP 3C HUVEC, uPAR biomarker ELISA; actives raise or lower the signal
Summary of the method: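 Human umbilical vein endothelial primary cells were exposed to test chemical for 24 h. Cell-surface uPAR was then quantified by ELISA, and responses were fitted bidirectionally against DMSO as negative control and baseline.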

[10] = BSK_3C_VCAM1: BioMAP Diversity Plus: 3C Assay for Vascular cell adhesion molecule 1 (VCAM1) Biomarker Activity (AID 2282999); details: BioMAP 3C HUVEC, VCAM1 ELISA, cytokine-stimulated; actives raise or lower the signal
Summary of the method: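 Human umbilical vein endothelial cells (3C system), biomarker read by ELISA 24 h after dosing; bidirectional fit against DMSO baseline. Cytotoxicity tracked by SRB total-protein staining in parallel cultures at biomarker time.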

[11] = BSK_4H_Eotaxin3: BioMAP Diversity Plus: 4H Assay for Eotaxin 3 Biomarker Activity (AID 2283000); details: primary human endothelial cells (HUVEC); actives raise or lower the signal;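 for outcome: CCL26 protein level quantified by ELISA in parallel with SRB cytotoxicity check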
Summary of the method: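 Readout is Eotaxin-3 (CCL26) level by ELISA in primary human umbilical vein endothelial cells harvested 24 h after chemical exposure; activity fitted in both directions against DMSO control.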

[12] = molecular target: human Peroxisome Proliferator-activated Receptor delta (PPARd), PPARD (gene 5467) (UniProt Q03181); test: ATG_PPARd_TRANS: Attagene TRANS-FACTORIAL HepG2 Assay for human Peroxisome Proliferator-activated Receptor delta (PPARd) (AID 2283002; active = hit-call score of the fitted dose curve at least 0.9, where 1 is the maximum)
Sequence of human Peroxisome Proliferator-activated Receptor delta (PPARd), PPARD (gene 5467) (Q03181 whole entry, looked up, the tested form may be a part): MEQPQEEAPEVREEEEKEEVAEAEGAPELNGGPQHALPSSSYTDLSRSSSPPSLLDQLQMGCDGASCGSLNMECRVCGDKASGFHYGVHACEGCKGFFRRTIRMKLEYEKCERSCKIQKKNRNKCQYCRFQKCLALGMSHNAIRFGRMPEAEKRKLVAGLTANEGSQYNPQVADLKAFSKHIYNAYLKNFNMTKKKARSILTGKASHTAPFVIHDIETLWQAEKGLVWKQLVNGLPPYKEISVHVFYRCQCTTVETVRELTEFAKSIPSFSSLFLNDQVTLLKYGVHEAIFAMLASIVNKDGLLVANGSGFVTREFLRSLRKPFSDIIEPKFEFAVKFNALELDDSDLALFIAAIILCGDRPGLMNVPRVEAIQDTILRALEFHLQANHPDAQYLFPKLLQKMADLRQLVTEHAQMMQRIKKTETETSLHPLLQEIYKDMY
Summary of the method: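 Read-out: reporter mRNA induction, quantified by fluorescent RT-PCR products resolved by capillary electrophoresis. Human HepG2 liver cells carried transiently transfected Gal4-UAS reporter constructs with chimeric NR-Gal4 fusions. Cells were dosed for 24 h; DMSO served as baseline.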

[13] = BSK_3C_Proliferation: Cell Proliferation Assessment in the BioMAP Diversity Plus: 3C Assay (AID 2283006); details: primary human endothelial cells (HUVEC);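 for AC50: potency may reflect either rise or fall in cell number versus DMSO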
Summary of the method: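 Read-out is total protein by SRB absorbance at 560 nm, taken as a proxy for relative cell number. Primary human umbilical vein endothelium cultured below confluence was dosed for 48 h, TCA-fixed and SRB-stained; curves were fitted bidirectionally versus DMSO.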

[14] = molecular target: human Peroxisome Proliferator-activated Receptor alpha (PPARa), PPARA (gene 5465) (UniProt Q07869); test: ATG_PPARa_TRANS: Attagene TRANS-FACTORIAL HepG2 Assay for human Peroxisome Proliferator-activated Receptor alpha (PPARa) (AID 2283001; active = hit-call score of the fitted dose curve at least 0.9, where 1 is the maximum)
Sequence of human Peroxisome Proliferator-activated Receptor alpha (PPARa), PPARA (gene 5465) (Q07869 whole entry, looked up, the tested form may be a part): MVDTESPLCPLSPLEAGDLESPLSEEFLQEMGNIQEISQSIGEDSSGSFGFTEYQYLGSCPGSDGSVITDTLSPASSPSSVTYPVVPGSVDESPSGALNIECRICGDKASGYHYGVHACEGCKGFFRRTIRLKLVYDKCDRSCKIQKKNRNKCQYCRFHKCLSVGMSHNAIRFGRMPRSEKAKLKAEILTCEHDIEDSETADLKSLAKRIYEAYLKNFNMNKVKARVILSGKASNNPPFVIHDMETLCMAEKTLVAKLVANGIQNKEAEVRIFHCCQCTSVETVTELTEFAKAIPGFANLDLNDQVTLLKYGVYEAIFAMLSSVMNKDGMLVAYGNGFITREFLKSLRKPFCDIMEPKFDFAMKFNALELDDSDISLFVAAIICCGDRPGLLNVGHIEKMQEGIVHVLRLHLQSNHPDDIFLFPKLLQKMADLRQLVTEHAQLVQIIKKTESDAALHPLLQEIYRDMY
Summary of the method: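 HepG2 cells transiently transfected with multiplexed GAL4-UAS reporters driven by exogenous chimeric NR-Gal4 proteins; reporter mRNA measured after 24 h dosing. Read-out by RT-PCR, 6-FAM labelling, HpaI digestion and capillary electrophoresis; gain of signal versus DMSO.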

[15] = molecular target: Retinoic acid receptor alpha (Homo sapiens) (UniProt P10276); test: ATG_RARa_TRANS: Attagene TRANS-FACTORIAL HepG2 Assay for human Retinoic Acid Receptor alpha (RARa) (AID 2283005; active = hit-call score of the fitted dose curve at least 0.9, where 1 is the maximum)
Sequence of Retinoic acid receptor alpha (Homo sapiens) (P10276 whole entry, looked up, the tested form may be a part): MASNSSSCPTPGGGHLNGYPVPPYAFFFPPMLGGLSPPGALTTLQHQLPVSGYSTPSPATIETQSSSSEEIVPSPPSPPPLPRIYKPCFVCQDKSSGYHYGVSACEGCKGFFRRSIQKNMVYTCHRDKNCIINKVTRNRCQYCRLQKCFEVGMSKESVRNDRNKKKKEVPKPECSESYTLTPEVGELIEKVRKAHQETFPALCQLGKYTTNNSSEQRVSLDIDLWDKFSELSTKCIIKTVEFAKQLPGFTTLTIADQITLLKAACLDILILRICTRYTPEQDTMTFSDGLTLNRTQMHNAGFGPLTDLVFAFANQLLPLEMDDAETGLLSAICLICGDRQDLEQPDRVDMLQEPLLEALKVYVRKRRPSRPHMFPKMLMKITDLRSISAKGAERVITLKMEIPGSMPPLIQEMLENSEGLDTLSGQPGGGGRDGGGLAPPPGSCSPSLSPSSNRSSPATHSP
Summary of the method: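 HepG2 transiently transfected with multiplex GAL4-UAS reporter units including a human RARa–GAL4 chimera; 24 h compound exposure. Reporter mRNA quantified by RT-PCR, 6-FAM labeling and capillary electrophoresis; gain of signal versus DMSO.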

[16] = molecular target: Peroxisome proliferator-activated receptor gamma (Homo sapiens) (UniProt P37231); test: ATG_PPARg_TRANS: Attagene TRANS-FACTORIAL HepG2 Assay for human Peroxisome Proliferator-activated Receptor-gamma (PPARg) (AID 2283007; active = hit-call score of the fitted dose curve at least 0.9, where 1 is the maximum)
Sequence of Peroxisome proliferator-activated receptor gamma (Homo sapiens) (P37231 whole entry, looked up, the tested form may be a part): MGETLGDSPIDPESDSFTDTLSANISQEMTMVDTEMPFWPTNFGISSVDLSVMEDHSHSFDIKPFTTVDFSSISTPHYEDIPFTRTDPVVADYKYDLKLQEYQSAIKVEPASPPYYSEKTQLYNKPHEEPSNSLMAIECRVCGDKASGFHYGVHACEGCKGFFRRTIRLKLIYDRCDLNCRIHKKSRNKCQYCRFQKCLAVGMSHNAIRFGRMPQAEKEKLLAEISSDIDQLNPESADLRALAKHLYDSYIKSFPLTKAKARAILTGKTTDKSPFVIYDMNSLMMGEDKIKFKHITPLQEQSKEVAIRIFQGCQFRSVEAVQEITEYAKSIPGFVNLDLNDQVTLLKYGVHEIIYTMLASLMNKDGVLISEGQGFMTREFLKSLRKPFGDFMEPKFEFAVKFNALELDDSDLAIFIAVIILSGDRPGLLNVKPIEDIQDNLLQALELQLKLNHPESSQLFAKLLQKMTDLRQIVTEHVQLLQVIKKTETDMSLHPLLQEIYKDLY
Summary of the method: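 Chimeric NR-Gal4 transactivation is measured in transiently transfected HepG2 cells by reporter mRNA induction at 24 h. Detection uses RT-PCR with fluorescent labelling and capillary electrophoresis; DMSO defines baseline.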

[17] = molecular target: Nuclear receptor subfamily 1 group I member 2 (Homo sapiens) (UniProt O75469); test: ATG_PXR_TRANS: Attagene TRANS-FACTORIAL HepG2 Assay for human Pregnane X Receptor (PXR) (AID 2283008; active = hit-call score of the fitted dose curve at least 0.9, where 1 is the maximum)
Sequence of Nuclear receptor subfamily 1 group I member 2 (Homo sapiens) (O75469 whole entry, looked up, the tested form may be a part): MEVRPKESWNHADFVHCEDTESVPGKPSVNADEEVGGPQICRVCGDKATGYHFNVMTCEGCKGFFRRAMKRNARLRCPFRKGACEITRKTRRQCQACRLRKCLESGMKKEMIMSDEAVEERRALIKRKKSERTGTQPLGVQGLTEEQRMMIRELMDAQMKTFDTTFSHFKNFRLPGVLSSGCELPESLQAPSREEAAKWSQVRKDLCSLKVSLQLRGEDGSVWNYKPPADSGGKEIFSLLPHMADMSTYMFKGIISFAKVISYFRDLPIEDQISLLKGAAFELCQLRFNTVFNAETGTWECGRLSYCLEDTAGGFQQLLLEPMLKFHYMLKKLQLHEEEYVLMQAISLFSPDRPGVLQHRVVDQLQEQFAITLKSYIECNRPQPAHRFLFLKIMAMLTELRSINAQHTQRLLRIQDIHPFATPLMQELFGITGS
Summary of the method: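 HepG2 cells transiently transfected with multiple reporter units, here a PXR-GAL4 chimera driving a GAL4-UAS reporter; 24 h compound exposure. Reporter mRNA measured by RT-PCR, FAM labelling and capillary electrophoresis; gain of signal fitted against DMSO baseline.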

[18] = molecular target: human Retinoic Acid Receptor gamma (RARg), RARG (gene 5916) (UniProt P13631); test: ATG_RARg_TRANS: Attagene TRANS-FACTORIAL HepG2 Assay for human Retinoic Acid Receptor gamma (RARg) (AID 2283009; active = hit-call score of the fitted dose curve at least 0.9, where 1 is the maximum)
Sequence of human Retinoic Acid Receptor gamma (RARg), RARG (gene 5916) (P13631 whole entry, looked up): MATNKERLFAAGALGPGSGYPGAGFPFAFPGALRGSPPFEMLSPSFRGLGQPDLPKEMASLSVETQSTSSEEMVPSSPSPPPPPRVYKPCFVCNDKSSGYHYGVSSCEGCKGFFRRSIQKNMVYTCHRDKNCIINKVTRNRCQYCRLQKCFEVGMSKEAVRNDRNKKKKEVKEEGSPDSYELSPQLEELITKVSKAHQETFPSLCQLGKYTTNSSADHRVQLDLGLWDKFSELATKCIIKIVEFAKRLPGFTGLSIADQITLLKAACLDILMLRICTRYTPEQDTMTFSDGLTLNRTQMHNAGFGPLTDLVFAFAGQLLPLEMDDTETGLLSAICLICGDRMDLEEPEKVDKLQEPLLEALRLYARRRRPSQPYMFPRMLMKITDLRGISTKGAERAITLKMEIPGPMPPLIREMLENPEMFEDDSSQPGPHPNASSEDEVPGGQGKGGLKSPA
Summary of the method: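 Transient transfection of HepG2 with multi-reporter constructs, then 24 h chemical treatment. Total RNA isolated, reverse-transcribed, PCR-amplified, fluorescently labelled and resolved by capillary electrophoresis; activity scored as mRNA induction versus DMSO.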

[19] = molecular target: human Retinoic Acid Receptor beta (RARb), RARB (gene 5915) (UniProt P10826); test: ATG_RARb_TRANS: Attagene TRANS-FACTORIAL HepG2 Assay for human Retinoic Acid Receptor beta (AID 2283004; active = hit-call score of the fitted dose curve at least 0.9, where 1 is the maximum)
Sequence of human Retinoic Acid Receptor beta (RARb), RARB (gene 5915) (P10826 whole entry, looked up, the tested form may be a part): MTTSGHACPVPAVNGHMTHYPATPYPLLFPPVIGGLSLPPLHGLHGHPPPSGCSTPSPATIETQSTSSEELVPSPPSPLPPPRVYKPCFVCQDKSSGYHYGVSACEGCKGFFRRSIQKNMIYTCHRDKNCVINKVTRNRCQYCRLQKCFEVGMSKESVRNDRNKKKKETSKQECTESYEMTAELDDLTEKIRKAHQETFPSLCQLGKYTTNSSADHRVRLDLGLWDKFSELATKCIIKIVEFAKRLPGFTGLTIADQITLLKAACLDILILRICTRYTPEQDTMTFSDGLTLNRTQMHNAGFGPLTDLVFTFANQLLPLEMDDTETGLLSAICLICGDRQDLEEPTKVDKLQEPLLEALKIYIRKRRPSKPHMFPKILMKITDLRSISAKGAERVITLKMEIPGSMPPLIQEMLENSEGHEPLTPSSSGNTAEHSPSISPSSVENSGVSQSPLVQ
Summary of the method: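 Readout is reporter mRNA induction: RNA reverse-transcribed, PCR-amplified, FAM-labelled, HpaI-cut and resolved by capillary electrophoresis. Transiently transfected HepG2 cells carrying exogenous NR–Gal4 chimeras were dosed for 24 h; activity fitted upward relative to DMSO.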

CC(CCC(=O)O)(c1ccc(O)cc1)c1ccc(O)cc1
outcome [1]: inactive | outcome [2]: inactive | outcome [3]: inactive | outcome [4]: inactive | outcome [5]: inactive | outcome [6]: inactive | outcome [7]: inactive | outcome [8]: inactive | outcome [9]: inactive | outcome [10]: inactive | outcome [11]: inactive | outcome [12]: inactive | outcome [13]: inactive

CC1(C)CCC[C@]2(C)[C@H]3CC(=O)O[C@]3(C)CC[C@@H]12
outcome [1]: inactive | outcome [2]: inactive | outcome [3]: inactive | outcome [4]: inactive | AC50 [5]: 30.3 µM (active) | outcome [6]: inactive | outcome [7]: inactive | outcome [14]: inactive | outcome [12]: inactive | outcome [15]: inactive | outcome [16]: inactive | AC50 [17]: 6.22 µM (active) | outcome [18]: inactive

CCOC(=O)[C@H](O)[C@@H](O)C(=O)OCC
outcome [1]: inactive | outcome [2]: inactive | outcome [3]: inactive | outcome [4]: inactive | outcome [5]: inactive | outcome [6]: inactive | outcome [7]: inactive | outcome [14]: inactive | outcome [12]: inactive | outcome [19]: inactive | outcome [15]: inactive | outcome [16]: inactive | AC50 [17]: 68.2 µM (active)

C[N+](C)(C)CCCNS(=O)(=O)C(F)(F)C(F)(F)C(F)(F)C(F)(F)C(F)(F)C(F)(F)C(F)(F)C(F)(F)F
outcome [1]: inactive | outcome [2]: inactive | outcome [3]: inactive | outcome [4]: inactive | outcome [5]: inactive | outcome [6]: inactive | outcome [7]: inactive | AC50 [8]: 41.3 µM (active) | outcome [8]: inactive | AC50 [9]: 20.7 µM (active) | outcome [9]: inactive | outcome [10]: inactive | AC50 [11]: 39 µM (active) and 45.1 µM (active) | outcome [14]: inactive | AC50 [13]: 43.4 µM (active) and 42.7 µM (active) | outcome [17]: inactive | outcome [18]: inactive

CCCCCOC(=O)CCCCC
outcome [1]: inactive | outcome [2]: inactive | outcome [3]: inactive | outcome [4]: inactive | outcome [5]: inactive | outcome [6]: inactive | outcome [7]: inactive

Nc1ccc(C(=O)O)cc1
outcome [1]: inactive | outcome [2]: inactive | outcome [3]: inactive | outcome [4]: inactive | outcome [5]: inactive | outcome [6]: inactive | outcome [7]: inactive | outcome [8]: inactive | outcome [9]: inactive | outcome [10]: inactive | outcome [11]: inactive | outcome [19]: inactive | outcome [15]: inactive | outcome [13]: inactive | outcome [18]: inactive

COc1ccc(C(=O)/C(Br)=C\C(=O)O)cc1
outcome [1]: inactive | outcome [2]: inactive | outcome [3]: inactive | AC50 [4]: 13 µM (active) | AC50 [5]: 2.53 µM (active) | AC50 [6]: 49.4 µM (active) | outcome [7]: inactive | AC50 [8]: 11.9 µM (active) and 10.2 µM (active) | AC50 [9]: 29.7 µM (active) and 31.7 µM (active) | AC50 [10]: 14.2 µM (active) and 20 µM (active) | AC50 [11]: 8.38 µM (active) and 20 µM (active) | AC50 [13]: 6.82 µM (active) and 20 µM (active) | AC50 [17]: 6.78 µM (active) | outcome [18]: inactive

CC1(C)C(=O)N(CO)C(=O)N1CO
outcome [1]: inactive | outcome [2]: inactive | outcome [3]: inactive | outcome [4]: inactive | AC50 [5]: 26.1 µM (active) | outcome [6]: inactive | outcome [7]: inactive | outcome [14]: inactive | outcome [12]: inactive | outcome [19]: inactive | outcome [15]: inactive | outcome [17]: inactive | outcome [18]: inactive

CC(c1cc(C(C)(C)C)cc(C(C)(C)C)c1O)c1cc(C(C)(C)C)cc(C(C)(C)C)c1O
outcome [1]: inactive | outcome [2]: inactive | outcome [3]: inactive | outcome [4]: inactive | outcome [5]: inactive | outcome [6]: inactive | outcome [7]: inactive | AC50 [8]: 0.464 µM (active) | outcome [9]: inactive | outcome [10]: inactive | AC50 [11]: 1.65 µM (active) | outcome [14]: inactive | outcome [12]: inactive | outcome [19]: inactive | outcome [15]: inactive | AC50 [13]: 5.09 µM (active) | AC50 [17]: 0.0816 µM (active)

Reference: PubChem BioAssay (EPA / NIEHS)
